# BAZ2B inh – qHTS Assay for Inhibitors of BAZ2B | Potency, µM (highest dose often 114 µM), for the others: at the highest dose activity change, negative = inhibition, most hits filed as inhibitors | hit rate 4.4% among 360,000 | Bromodomain adjacent to zinc finger domain protein 2B (Homo sapiens), Q9UIF8 | AlphaScreen BAZ2B-H3K14Ac peptide displacement | AID 504333, 2011; note: potency is the fitted concentration of half-maximal effect; % is set by controls: 0 for no effect and ±100 for the full control effect; nearly all actives have a fitted effect of over 60% in size
#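 Protein-peptide AlphaScreen: BAZ2B 50 nM, b-H3K14Ac 50 nM, 1x PBS pH 7.4 + 0.01% Tween-20. Preincubation 30 min RT; cpd 30 min RT (top 110 uM); beads 20 min RT, light-protected.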
# PLK1 PBD block – qHTS for Inhibitors of PLK1-PDB (polo-like kinase 1 - polo-box domain): Primary Screen | Plk1 PBD binding of FITC phosphopeptide, fluorescence polarization | Potency, µM, inactives show max response, negative = inhibition, usual class: inhibitors | hit rate 2.8% among 360,000 | Serine/threonine-protein kinase PLK1 (Homo sapiens), P53350; note: potency is the fitted concentration of half-maximal effect; series mostly up to about 57 µM; % is set by controls: 0 for no effect and ±100 for the full control effect; nearly all actives have a fitted effect of over 65% in size
# JMJD2A Tudor inh – qHTS Assay for Inhibitors of JMJD2A-Tudor Domain | Lysine-specific demethylase 4A (Homo sapiens), O75164 | Potency, µM (doses to about 114 µM), inactives show at the highest dose activity change, negative = inhibition, hits mostly inhibitors | hit rate 4.4% among 390,000 | AID 504339, 2011 | AlphaScreen JMJD2A-Tudor / H3K4me3 peptide binding; note: potency is the fitted concentration of half-maximal effect; % is set by controls: 0 for no effect and ±100 for the full control effect; nearly all actives have a fitted effect of over 50% in size
# G9a block – qHTS Assay for Inhibitors of Histone Lysine Methyltransferase G9a; Histone-lysine N-methyltransferase EHMT2 (Homo sapiens), Q96KQ7; G9a H3K9 monomethylation, AlphaScreen, 2 h; Potency, µM (doses to about 102 µM), for the others: top-dose activity, negative = inhibition, hits mostly inhibitors; hit rate 8.8% among 350,000; AID 504332, 2011; note: potency is the fitted concentration of half-maximal effect; % is set by controls: 0 for no effect and ±100 for the full control effect; nearly all actives have a fitted effect of over 75% in size
# Target sequence (Q96KQ7 913-1193 limits assumed): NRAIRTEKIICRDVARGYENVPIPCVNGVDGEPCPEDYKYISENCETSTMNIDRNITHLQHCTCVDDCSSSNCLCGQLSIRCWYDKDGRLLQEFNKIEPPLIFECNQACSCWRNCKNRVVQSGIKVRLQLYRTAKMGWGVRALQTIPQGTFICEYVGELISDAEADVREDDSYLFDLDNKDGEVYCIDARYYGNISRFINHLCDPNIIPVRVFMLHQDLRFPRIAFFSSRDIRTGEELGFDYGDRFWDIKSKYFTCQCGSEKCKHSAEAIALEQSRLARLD
#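 Using a bead-based AlphaScreen, monomethylated H3K9 product from 2 h room-temperature reactions (G9a 20 nM, peptide 500 nM, SAM 20 uM) was detected with 0.5 ug/mL rabbit anti-H3K9me1 antibody.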
# HP1b binding inh – HTS for Inhibitors of HP1-beta Chromodomain Interactions with Methylated Histone Tails | Chromobox protein homolog 1 (Homo sapiens), P83916 | AlphaScreen HP1-beta / biotin-H3K9me3 peptide binding | Potency, µM (titrated, usually from 114 µM), for inactives: at the highest dose activity change, negative = inhibition, most hits filed as inhibitors | hit rate 0.56% among 390,000 | AID 540317, 2011; note: potency is the fitted concentration of half-maximal effect; nearly all actives have a fitted effect of over 70% in size
#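 AlphaScreen: HP1-beta (50 nM) preformed 30 min with biotin-H3(1-18)K9me3 peptide (50 nM) in PBS pH 7.4, 0.01% Tween-20. Compound added for 30 min at RT, then streptavidin donor/nickel chelate acceptor beads (10 ug/mL) for 30 min.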
# PI5P4Ka inh – qHTS for Inhibitors of phosphatidylinositol 5-phosphate 4-kinase (PI5P4K) | Phosphatidylinositol 5-phosphate 4-kinase type-2 alpha (Homo sapiens), P48426 | PI5P4Kalpha enzyme, ADP-Glo luminescence, 60 min; hits give low values | max response, % | hit rate 1.2% among 330,000 | AID 652105, 2013; active = max response of -50% or lower; inconclusive = between -30% and -50%; inactive = -30% or higher; note: value at the top dose of about 77 µM; % is set by controls: 0 for no effect and ±100 for the full control effect
# Target sequence (P48426 whole entry, looked up): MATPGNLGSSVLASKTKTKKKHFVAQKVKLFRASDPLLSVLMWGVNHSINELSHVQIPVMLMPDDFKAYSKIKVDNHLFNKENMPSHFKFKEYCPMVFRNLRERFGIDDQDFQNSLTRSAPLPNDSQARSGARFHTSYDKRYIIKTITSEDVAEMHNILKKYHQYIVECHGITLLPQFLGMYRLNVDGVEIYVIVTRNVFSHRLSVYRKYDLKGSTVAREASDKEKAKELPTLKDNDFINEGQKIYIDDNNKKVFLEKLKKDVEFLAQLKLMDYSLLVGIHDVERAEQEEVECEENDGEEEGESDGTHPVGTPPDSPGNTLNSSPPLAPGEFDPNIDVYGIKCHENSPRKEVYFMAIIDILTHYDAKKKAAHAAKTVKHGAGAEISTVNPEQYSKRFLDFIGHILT
#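 ADP-Glo luminescence end-point read after a 60 min room-temperature kinase reaction of PI5P4Kalpha plus substrate, initiated with ATP at 5 microM final. Buffer: 0.038 M HEPES pH 7.4, EGTA, 0.1% CHAPS, 5% DMSO.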
# TbPYK inh – qHTS of Trypanosoma Brucei Inhibitors: Confirmatory Assay for Cherry-picked Compounds; Potency, µM (titrated, usually from 76.9 µM), for inactives: at the top dose activity change, negative = inhibition, most hits filed as inhibitors; AID 720569, 2013; hit rate 67% among 890; shares compounds with PLK1 PBD block; recombinant TbPYK, Kinase-Glo ATP luminescence; note: potency is the fitted concentration of half-maximal effect; % is set by controls: 0 for no effect and ±100 for the full control effect; nearly all actives have a fitted effect of over 70% in size
# TbPYK orthogonal – qHTS of Trypanosoma Brucei Inhibitors: Orthogonal Assay for Cherry-picked Compounds; shares compounds with PLK1 PBD block; recombinant TbPYK, ADP-Glo luminescence, 60 min; Potency, µM (series often up to 76.9 µM), for inactives: at the top dose activity change, negative = inhibition, usual class: inhibitors; hit rate 62% among 890; AID 720584, 2013; note: potency is the fitted concentration of half-maximal effect; % is set by controls: 0 for no effect and ±100 for the full control effect; nearly all actives have a fitted effect of over 75% in size
# Numbers without * were called inactive; ? = inconclusive; / = not tested or not shown; ! = a repeat was not active; [ ] = another dose, or the depositor's remark. Only some compounds are listed: those with a hit (about 12% of all), similar ones and a draw of the others. Unless noted, calls come from the whole dose curve; as a rule, active = well fitted curve in the direction sought with a large enough effect; inconclusive = small, poorly fitted or top-dose-only effect, or another doubt; inactive = no such curve, though single readings can be large; an effect the other way counts as inactive or inconclusive.
SMILES,BAZ2B inh,PLK1 PBD block,JMJD2A Tudor inh,G9a block,HP1b binding inh,PI5P4Ka inh,TbPYK inh,TbPYK orthogonal
CCOC(=O)c1c(NC(=O)CSc2nc3cccnc3n2C)sc(C(C)=O)c1C,6%,11%,-15%,0%[2.33 µM],30%,0,/,/
CCCN1CCN(C(=O)c2ccc(-c3ccc([N+](=O)[O-])cc3)o2)CC1,0%,?,-24%,?,-11%,-12,?,?
Cn1c(N=Nc2ccc(N3CCOCC3)cc2)[n+](C)c2ccccc21,13µM*,-7%,?,18µM*,?,?,16µM*,13%
CC(C)n1c(SCC(=O)Nc2ccc(F)cc2)nc2c(oc3ccccc32)c1=O,1%,/,-1%,6%[59 µM],36%,/,/,/
COc1ccc(N(CC(=O)NCCSC(C)(C)C)S(C)(=O)=O)c(OC)c1,7%,-11%,-9%,?,17%,/,18µM*,?
CCOc1ccccc1-n1c(=S)sc2c(=O)n(-c3ccccc3)c(=S)[nH]c21,-30%,3%,79µM*,16%[59 µM],24%,-21,11µM*,11µM*
O=C(COC(=O)C1COc2ccccc2O1)c1ccc(F)cc1 (stereo not drawn),/,4%,/,/,/,-1,/,/
Cc1ccc2c(=O)c(C(=O)c3cccc(Cl)c3)cn(CC(=O)NC3CCCCC3)c2n1,0%,/,-12%,3%[59 µM],78%,/,/,/
COc1ccc(-c2nnc(SCCC(=O)O)n2-c2ccccc2)cc1,-14%,-2%,40µM*,?,41%,/,7.9µM*,5µM*
COc1ccc(-c2cnnn2-c2ccc(NC(=O)c3c(F)cccc3F)cc2)cc1,-30%,/,-35%,-23%[59 µM],15%,/,/,/
COc1ccc(N2C(=O)C(CC(=O)Nc3ccc(F)cc3)N(Cc3ccc4c(c3)OCO4)C2=O)cc1 (stereo not drawn),-7%,/,-17%,-8%[59 µM],27%,/,/,/
COc1ccccc1-n1c(=S)[nH]c2c(sc(=S)n2-c2ccccc2)c1=O,-16%,-16%,?,-7%,23%,-12,32µM*,18µM*
Cc1cccc(N2CCN(C(=O)Cc3c(C(=O)O)c(C)cn3C)CC2C)c1 (stereo not drawn),-12%,/,-15%,-2%[59 µM],9%,/,/,/
Cc1c(Cl)cc(-n2cnnn2)cc1[N+](=O)[O-],-2%,3%,-11%,-29%,48%,2,/,/
Oc1ccc(/C=N/N2CCCCC2)c(O)c1O,?,11µM*,8.9µM*,1.6µM*,-22%[57 µM],?,32µM*,35µM*
Cc1c(Br)c(O)c(Br)c2sc(=O)oc12,?,27µM*,45µM*,3.5µM*,28µM*,-69*,?,?
O=C1CCC(C(=O)Nc2cccc(S(=O)(=O)Nc3ccccc3F)c2)=NN1,/,2.4µM*,?,/,?,-12,6.3µM*,6.3µM*
CC(=O)C1=C(S(=O)(=O)c2ccc(C)cc2)CS(=O)(=O)C1,?,2.1µM*,22µM*,1.3µM*,14µM*,?,4µM*,5.6µM*
Cc1cnc(C2OCCO2)c2cccc([N+](=O)[O-])c12,/,-11%,/,/,/,3,/,/
CN1c2ccccc2N(C)C1(C)c1ccccc1,46%,4.2µM*,8.9µM*,?,?,-17,3.2µM*,5µM*
O=C1N=c2ccccc2=C1c1sc(=O)[nH]c1O,-15%,-11%,-16%,/,26%,-87*,?,?
COC(C)(C)[C@@H](O)COc1c2ccoc2cc2oc(=O)ccc12,13%,-13%,-16%,11%[2.33 µM],20%,-1,/,/
Cc1cc(C)c(OCC(=O)OCC(=O)NC2CCCCCCC2)c(C)c1,0%,-10%,16%,-12%[0.501 µM],39%,20,/,/
CCNC(=O)N(C)c1c(CC)nc2ccc(C(=O)N3CCN(S(=O)(=O)CC)CC3)cn12,/,-4%,/,/,/,-6,/,/
Cc1ccc(Cn2c(SCCN3CCCCC3)nc3c2c(=O)[nH]c(=O)n3C)cc1,2%,7.5µM*,-22%,25µM*,-29%,-13,16µM*,11µM*
SMILES,BAZ2B inh,PLK1 PBD block,JMJD2A Tudor inh,G9a block,HP1b binding inh,PI5P4Ka inh,TbPYK inh,TbPYK orthogonal
COc1ccc(NC(=O)CSc2nc(-c3ccc(F)cc3)c3cccc(C)c3n2)cc1,1%,/,-23%,-22%[59 µM],-1%,/,/,/
O=C1ON=C(c2ccc([N+](=O)[O-])cc2)/C1=C/c1ccccc1O,-24%,1.7µM*,-13%,79µM*,32%,?,?,-28%
Cc1ccc(C2CC(=O)N3CN(c4ccc(Br)cc4)CSC3=C2C#N)o1 (stereo not drawn),56µM*,-13%,22µM*,?,-6%,/,32µM*,16µM*
Cn1c(=O)[nH]c(=O)c2c1nc(SCCN1CCCCC1)n2CCCc1ccccc1,-31%,2.4µM*,?,8.9µM*,-10%,-10,3.5µM*,4.5µM*
O=C(CSc1nnc(-c2ccco2)n1CC1CCCO1)c1ccc(F)cc1 (stereo not drawn),-23%,2.7µM*,3.2µM*,45µM*,?,?,?,40µM*
CN=c1nc(-c2ccccc2)n(-c2ccccc2)s1,8.9µM*,3µM*,22µM*,1.1µM*!,7.1µM*,-86*,0.89µM*,1.8µM*
CCN1CCN(S(=O)(=O)c2ccc(Cl)c(C(=O)N(C)Cc3ccco3)c2)CC1,8%,-1%,-6%,6%,39%,0,/,/
Cc1ccc(NC(=S)N(CCCN2CCOCC2)Cc2ccco2)cc1Cl,-38%,-13%,-31%,-15%,-10%,-5,/,/
O=C(CSc1ccc(-c2ccco2)nn1)c1ccc(F)cc1,-34%,?,45µM*,40µM*,?,-69*,25µM*,32µM*
CCOC(=O)c1cccc(NC(=O)C2CCN(S(=O)(=O)c3c(C)noc3/C=C/c3ccc(C)cc3)CC2)c1,-3%,/,-3%,-3%[59 µM],25%[57 µM],/,/,/
